Values joined by “and” are separate entries in the source; they are usually repeats but may differ in a detail not shown here. Identical values can stand only once. Results filed as inconclusive are left out. A structure can be active in one record and inactive in another. Active and inactive are the calls of the source. How the source made its calls, unless noted: active means hit-call score of the fitted dose curve at least 0.9, where 1 is the maximum; inconclusive means response in the unintended direction; inactive means score below 0.9.

A short description of experiment [1]: ATG_ERE_CIS: Attagene CIS-FACTORIAL HepG2 Assay for Estrogen Response Element (ERE) (AID 2282940; active means hit-call score of the fitted dose curve at least 0.9, where 1 is the maximum; inactive means score below 0.9). As to conditions: HepG2 ERE cis-reporter, Attagene RNA transcript; actives raise or lower the signal. The method in brief: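 HepG2 cells transiently transfected with multiplexed cis-element reporter units, measuring endogenous transcription factor activity; ERE reporter mRNA quantified after 24 h exposure by RT-PCR, fluorescent labelling, HpaI digestion and capillary electrophoresis. Bidirectional change versus DMSO.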

Experiment [2] deals with Bile acid receptor (Homo sapiens) (UniProt Q96RI1). The experiment in a line: ATG_IR1_CIS: Attagene CIS-FACTORIAL HepG2 Assay for human Nuclear Receptor Subfamily 1 Group H Member 4 (NR1H4), IR1 submotif (AID 2282946; active means hit-call score of the fitted dose curve at least 0.9, where 1 is the maximum; inactive means score below 0.9). As to conditions: IR1 reporter transcription, actives raise or lower the signal. The method in brief:
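HepG2 cells transiently transfected with multiple cis-promoter-driven reporter units to measure endogenous transcription factor activity; 24 h exposure. Reporter mRNA read by RT-PCR, FAM labelling, HpaI digestion and capillary electrophoresis. Bidirectional fit versus DMSO.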

For experiment [3], the target named is Glucocorticoid receptor (Homo sapiens) (UniProt P04150). The experiment in a line: ATG_GR_TRANS: Attagene TRANS-FACTORIAL HepG2 Assay for human Glucocorticoid Receptor (GR) (AID 2282978).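 Further: activators score as hits since higher reporter transcript over DMSO is fitted.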 Conditions: HepG2 Attagene TRANS GR reporter, mRNA transcription. The procedure, abridged:
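Reporter transcript levels, detected by fluorescence after RT-PCR and capillary electrophoresis, served as the endpoint. HepG2 cells bearing transfected GAL4-UAS reporters responsive to NR-GAL4 chimeras were incubated with compound 24 h; DMSO defined baseline.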

A short description of experiment [4]: BSK_4H_Eotaxin3: BioMAP Diversity Plus: 4H Assay for Eotaxin 3 Biomarker Activity (AID 2283000; active means hit-call score of the fitted dose curve at least 0.9, where 1 is the maximum; inactive means score below 0.9). Conditions: primary human endothelial cells (HUVEC); actives raise or lower the signal. The procedure, abridged:
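Endothelial primary cells (human umbilical vein) exposed to compound for 24 h. ELISA detection of Eotaxin-3.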

Read-out in experiment [5]: Intercellular Adhesion Molecule 1 (ICAM1), ICAM1 (gene 3383)
The experiment in a line: BSK_3C_ICAM1: BioMAP Diversity Plus: 3C Assay for Intercellular Adhesion Molecule 1 (ICAM1) Biomarker Activity (AID 2283003; active means hit-call score of the fitted dose curve at least 0.9, where 1 is the maximum; inactive means score below 0.9). Conditions: primary human endothelial cells (HUVEC); actives raise or lower the signal. The method in brief:
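ICAM-1 levels measured by ELISA after HUVEC cultures in the 3C system had been dosed for 24 h. Gain or loss of signal relative to DMSO was fitted in both directions.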

For experiment [6], the target named is Nuclear receptor subfamily 1 group I member 2 (Homo sapiens) (UniProt O75469). The experiment in a line: ATG_PXR_TRANS: Attagene TRANS-FACTORIAL HepG2 Assay for human Pregnane X Receptor (PXR) (AID 2283008). The procedure, abridged: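 Measures mRNA induction of a GAL4-UAS-driven reporter in human HepG2 cells transiently expressing PXR fused to Gal4, following 24 h treatment. DMSO served as negative control and baseline.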
Sequence of Nuclear receptor subfamily 1 group I member 2 (Homo sapiens) (O75469 whole entry, looked up, the tested form may be a part): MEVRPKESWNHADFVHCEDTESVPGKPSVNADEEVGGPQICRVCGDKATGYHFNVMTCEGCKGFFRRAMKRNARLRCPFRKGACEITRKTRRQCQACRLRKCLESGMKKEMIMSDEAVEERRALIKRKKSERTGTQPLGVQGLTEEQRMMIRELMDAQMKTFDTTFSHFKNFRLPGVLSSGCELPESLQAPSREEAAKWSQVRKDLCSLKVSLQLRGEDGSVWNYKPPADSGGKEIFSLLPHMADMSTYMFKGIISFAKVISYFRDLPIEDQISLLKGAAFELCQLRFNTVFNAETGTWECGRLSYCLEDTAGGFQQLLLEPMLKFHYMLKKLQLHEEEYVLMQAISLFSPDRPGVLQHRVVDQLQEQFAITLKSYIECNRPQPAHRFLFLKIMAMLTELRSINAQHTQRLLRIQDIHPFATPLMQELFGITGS

Experiment [7] has as its target Retinoic acid receptor RXR-alpha (Homo sapiens) (UniProt P19793). The experiment in a line: ATG_RXRa_TRANS: Attagene TRANS-FACTORIAL HepG2 Assay for human Retinoid X Receptor alpha (RXRa) (AID 2283012). The method in brief:
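Transient transfection of human HepG2 with multiple GAL4-UAS reporter constructs; 24 h compound exposure; total RNA isolated, reverse-transcribed, PCR-amplified, 6-FAM labelled, HpaI-cut, resolved by capillary electrophoresis. Positive-direction fit versus DMSO.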

Read-out in experiment [8]: Monokine induced gamma interferon (MIG), CXCL9 (gene 4283)
The experiment in a line: BSK_3C_MIG: BioMAP Diversity Plus: 3C Assay for Monokine induced gamma interferon (MIG) Biomarker Activity (AID 2283021; active means hit-call score of the fitted dose curve at least 0.9, where 1 is the maximum; inactive means score below 0.9;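 further: MIG protein level measured by immunoassay in the treated endothelial cultures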). Conditions: primary human endothelial cells (HUVEC); actives raise or lower the signal. The procedure, abridged:
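Read-out is ELISA detection of MIG on human umbilical vein endothelial cells, taken 24 h after dosing. Gain or loss of signal was scored relative to DMSO controls using bidirectional curve fitting.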

Read-out in experiment [9]: Urokinase-type plasminogen activator receptor (uPAR), PLAUR (gene 5329)
The experiment in a line: BSK_4H_uPAR: BioMAP Diversity Plus: 4H Assay for Urokinase-type plasminogen activator receptor (uPAR) Biomarker Activity (AID 2283030; active means hit-call score of the fitted dose curve at least 0.9, where 1 is the maximum; inactive means score below 0.9). As to conditions: primary human endothelial cells (HUVEC); actives raise or lower the signal. The method in brief: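 Chemicals are dosed onto human vascular endothelial primary cells (umbilical vein). After 24 h, uPAR is read by ELISA. Gain or loss of signal is fitted relative to DMSO.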

Read-out in experiment [10]: Monokine induced gamma interferon (MIG), CXCL9 (gene 4283)
The experiment in a line: BSK_BE3C_MIG: BioMAP Diversity Plus: BE3C Assay for Monokine induced gamma interferon (MIG) Biomarker Activity (AID 2283035; active means hit-call score of the fitted dose curve at least 0.9, where 1 is the maximum; inactive means score below 0.9). Conditions: primary human bronchial epithelial cells; actives raise or lower the signal. The method in brief: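 Primary human bronchial epithelial cells treated for 24 h; MIG levels measured by ELISA, fitted bidirectionally versus DMSO. Parallel SRB total-protein staining assessed cytotoxicity.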

Read-out in experiment [11]: urokinase plasminogen activator (uPA), PLAU (gene 5328)
The experiment in a line: BSK_BE3C_uPA: BioMAP Diversity Plus: BE3C Assay for urokinase plasminogen activator (uPA) Biomarker Activity (AID 2283038; active means hit-call score of the fitted dose curve at least 0.9, where 1 is the maximum; inactive means score below 0.9;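 on outcome: uPA protein level quantified by ELISA in cell cultures; uPA read one day after compound addition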). As to conditions: primary human bronchial epithelial cells; actives raise or lower the signal. The procedure, abridged: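 Measured by ELISA: uPA from human primary bronchial epithelial cells 24 h after chemical treatment. Values derive from bidirectional curve fitting with DMSO serving as negative control. Total protein by SRB staining in parallel wells flagged overt cytotoxicity.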

A short description of experiment [12]: ATG_XTT_Cytotoxicity: Cytotoxicity Assessment in the Attagene TRANS-FACTORIAL HepG2 Assay (AID 2283584).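 On AC50: XTT signal for cell number as viability in transfected HepG2 cells; cells exposed to compound for 24 h before reading; active means loss of viability signal versus DMSO baseline.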 The method in brief: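 Transfect HepG2 with GAL4-UAS reporter units, dose compound, incubate 24 h, then measure viable cell number by XTT. Fit concentration response against DMSO baseline.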
Experiment [13] is described as follows: TOX21_p53_BLA_p3_viability: Viability Assessment in the Tox21 HCT-116 p53 Agonism Beta-lactamase Assay, Phase 3 (AID 2283593).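 Further: cells exposed to compound for 16 h before reading.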 The procedure, abridged:
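HCT116 cells, 4000/well, dosed 5 h after plating by pin transfer (217-fold dilution from DMSO stock) and incubated 16 h at 37C, 5% CO2. Viability read as ATP luminescence with CellTiter-Glo after 30 min at room temperature.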

Experiment [14] can be described thus: TOX21_p53_BLA_p4_viability: Viability Assessment in the Tox21 HCT-116 p53 Agonism Beta-lactamase Assay, Phase 4 (AID 2283597).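 Further: hits lower the luminescence signal meaning cytotoxicity.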 The procedure, abridged: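 Compound exposure of HCT116 cells lasts 16 h at 37C, 5% CO2, with DMSO stocks diluted 217-fold. Cellular ATP is then quantified by CellTiter-Glo luminescence after 30 min at room temperature.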
Experiment [15] is described as follows: TOX21_p53_BLA_p5_viability: Viability Assessment in the Tox21 HCT-116 p53 Agonism Beta-lactamase Assay, Phase 5 (AID 2283600). The method in brief: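 Counter-readout for cytotoxicity: ATP-dependent luminescence from CellTiter-Glo, read in the beta-lactamase wells after 30 min at RT, following a 16 h compound exposure at 37C.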
In experiment [16] the target is Nuclear receptor subfamily 1 group I member 3 (Homo sapiens) (UniProt Q14994). The experiment in a line: ATG_CAR_TRANS: Attagene TRANS-FACTORIAL HepG2 Assay for human Constitutive Androstane Receptor (CAR) (AID 2282969).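 Further: activators raise reporter mRNA above DMSO so AC50 marks induction.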 Conditions: HepG2 Attagene TRANS-FACTORIAL CAR reporter. The procedure, abridged:
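HepG2 cells transiently transfected with GAL4-UAS reporter units; TRANS format reads activity of exogenous chimeric NR-Gal4 protein. After 24 h dosing, reporter mRNA quantified by RT-PCR, 6-FAM labelling and capillary electrophoresis; gain of signal fitted against DMSO.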

In experiment [17] the target is human RAR-related Orphan Receptor beta (RORb), RORB (gene 6096) (UniProt Q92753). The experiment in a line: ATG_RORb_TRANS: Attagene TRANS-FACTORIAL HepG2 Assay for human RAR-related Orphan Receptor beta (RORb) (AID 2283010). The method in brief: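 Readout is reporter-gene mRNA induction, detected as fluorescence after RT-PCR and capillary electrophoresis, fitted for gain of signal against DMSO controls. Transiently transfected HepG2 liver cells carrying GAL4-UAS reporter constructs were treated for 24 hours.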
Sequence of human RAR-related Orphan Receptor beta (RORb), RORB (gene 6096) (Q92753 whole entry, looked up, the tested form may be a part): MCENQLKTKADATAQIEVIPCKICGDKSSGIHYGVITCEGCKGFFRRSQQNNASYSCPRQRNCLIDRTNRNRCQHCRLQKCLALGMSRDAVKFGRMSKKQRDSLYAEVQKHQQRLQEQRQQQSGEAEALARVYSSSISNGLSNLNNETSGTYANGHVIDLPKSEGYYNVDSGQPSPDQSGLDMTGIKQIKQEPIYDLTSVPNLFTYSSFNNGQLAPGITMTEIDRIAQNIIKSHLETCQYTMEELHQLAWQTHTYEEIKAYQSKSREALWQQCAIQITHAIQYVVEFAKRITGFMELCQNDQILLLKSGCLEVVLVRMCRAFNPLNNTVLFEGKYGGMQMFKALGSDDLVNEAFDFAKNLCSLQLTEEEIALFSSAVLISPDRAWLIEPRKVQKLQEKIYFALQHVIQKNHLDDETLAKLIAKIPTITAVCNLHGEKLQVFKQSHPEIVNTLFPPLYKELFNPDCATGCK

The nature of experiment [18]: ACEA_ER_AUC_viability: ACEA Biosciences xCELLigence Real-Time Cell Analysis on Estrogen Receptor Agonism for Viability (AID 2283782).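 Further: continuous compound exposure with impedance area under curve over 80 h; hit means loss of impedance signal meaning reduced cell growth or viability.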 The method in brief: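 T47D cells preconditioned in phenol red-free RPMI with charcoal-stripped FBS, then dosed with 8-point 1:4 series from 100 uM (up to 0.5% DMSO). Impedance monitored up to ~80 h; area-under-curve loss versus DMSO taken as viability.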

Experiment [19] concerns the target human Vitamin D Receptor (VDR), VDR (gene 7421) (UniProt P11473). The experiment in a line: ATG_VDR_TRANS: Attagene TRANS-FACTORIAL HepG2 Assay for human Vitamin D Receptor (VDR) (AID 2283022). The procedure, abridged: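 Fluorescence of labelled reporter cDNA fragments, resolved by capillary electrophoresis, gives mRNA induction after 24 h treatment of HepG2 cells carrying transfected Gal4-fusion reporter units. Activity is fitted in the positive direction with DMSO as baseline.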

Experiment [20] deals with human Peroxisome Proliferator-activated Receptor delta (PPARd), PPARD (gene 5467) (UniProt Q03181). The experiment in a line: ATG_PPARd_TRANS: Attagene TRANS-FACTORIAL HepG2 Assay for human Peroxisome Proliferator-activated Receptor delta (PPARd) (AID 2283002). The method in brief:
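Fluorescence from capillary electrophoresis of labelled RT-PCR reporter fragments gives the signal; DMSO sets baseline. Cells: HepG2 transiently carrying GAL4-UAS reporter units plus chimeric nuclear receptor-Gal4 proteins, exposed to chemicals for 24 h.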

Sequence of Glucocorticoid receptor (Homo sapiens) (P04150 whole entry, looked up, the tested form may be a part): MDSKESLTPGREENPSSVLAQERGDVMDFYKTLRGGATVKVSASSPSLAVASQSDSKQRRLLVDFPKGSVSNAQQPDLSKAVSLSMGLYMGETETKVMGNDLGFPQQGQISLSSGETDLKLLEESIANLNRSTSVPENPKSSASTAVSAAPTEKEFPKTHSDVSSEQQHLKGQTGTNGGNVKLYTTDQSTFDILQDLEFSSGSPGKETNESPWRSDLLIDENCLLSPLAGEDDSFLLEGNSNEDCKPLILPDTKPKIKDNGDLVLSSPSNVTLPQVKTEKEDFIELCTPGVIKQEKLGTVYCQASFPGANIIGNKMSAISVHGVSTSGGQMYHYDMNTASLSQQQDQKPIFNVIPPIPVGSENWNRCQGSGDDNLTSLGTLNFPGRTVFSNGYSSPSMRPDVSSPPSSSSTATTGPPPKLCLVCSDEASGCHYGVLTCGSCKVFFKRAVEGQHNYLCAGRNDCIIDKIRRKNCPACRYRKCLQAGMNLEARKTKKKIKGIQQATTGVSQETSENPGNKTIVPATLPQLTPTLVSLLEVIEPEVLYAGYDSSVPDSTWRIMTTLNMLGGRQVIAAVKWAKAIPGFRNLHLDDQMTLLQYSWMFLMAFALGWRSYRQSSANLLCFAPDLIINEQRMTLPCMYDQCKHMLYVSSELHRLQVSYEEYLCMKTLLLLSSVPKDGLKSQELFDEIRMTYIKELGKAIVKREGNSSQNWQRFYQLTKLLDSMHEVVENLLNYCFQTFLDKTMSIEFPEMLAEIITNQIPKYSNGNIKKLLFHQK
Sequence of Bile acid receptor (Homo sapiens) (Q96RI1 whole entry, looked up): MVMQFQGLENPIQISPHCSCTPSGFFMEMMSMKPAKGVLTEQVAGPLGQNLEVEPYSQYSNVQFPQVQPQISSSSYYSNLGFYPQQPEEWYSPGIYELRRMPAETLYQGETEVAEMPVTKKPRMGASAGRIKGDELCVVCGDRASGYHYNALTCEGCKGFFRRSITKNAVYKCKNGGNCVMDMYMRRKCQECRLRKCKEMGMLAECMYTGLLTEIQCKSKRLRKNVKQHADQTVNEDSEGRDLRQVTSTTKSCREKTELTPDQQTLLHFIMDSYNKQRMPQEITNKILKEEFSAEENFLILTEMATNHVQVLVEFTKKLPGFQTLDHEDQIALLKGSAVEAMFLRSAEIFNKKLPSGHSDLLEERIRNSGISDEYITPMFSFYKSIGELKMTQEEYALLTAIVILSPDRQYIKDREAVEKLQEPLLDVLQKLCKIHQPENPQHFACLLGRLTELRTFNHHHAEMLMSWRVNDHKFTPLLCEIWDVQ
Sequence of human Vitamin D Receptor (VDR), VDR (gene 7421) (P11473 whole entry, looked up, the tested form may be a part): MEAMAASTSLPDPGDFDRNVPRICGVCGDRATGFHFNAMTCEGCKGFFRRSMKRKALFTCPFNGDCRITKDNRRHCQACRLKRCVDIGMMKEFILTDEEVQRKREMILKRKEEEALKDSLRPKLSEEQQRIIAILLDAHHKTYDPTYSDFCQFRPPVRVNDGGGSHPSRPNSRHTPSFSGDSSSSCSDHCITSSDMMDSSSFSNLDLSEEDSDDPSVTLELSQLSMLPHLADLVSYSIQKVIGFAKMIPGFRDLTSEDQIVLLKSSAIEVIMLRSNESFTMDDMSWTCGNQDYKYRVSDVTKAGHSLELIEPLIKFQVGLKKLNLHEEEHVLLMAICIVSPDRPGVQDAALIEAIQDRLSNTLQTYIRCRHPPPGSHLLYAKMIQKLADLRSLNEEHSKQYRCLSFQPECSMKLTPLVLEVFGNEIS
Sequence of Retinoic acid receptor RXR-alpha (Homo sapiens) (P19793 whole entry, looked up, the tested form may be a part): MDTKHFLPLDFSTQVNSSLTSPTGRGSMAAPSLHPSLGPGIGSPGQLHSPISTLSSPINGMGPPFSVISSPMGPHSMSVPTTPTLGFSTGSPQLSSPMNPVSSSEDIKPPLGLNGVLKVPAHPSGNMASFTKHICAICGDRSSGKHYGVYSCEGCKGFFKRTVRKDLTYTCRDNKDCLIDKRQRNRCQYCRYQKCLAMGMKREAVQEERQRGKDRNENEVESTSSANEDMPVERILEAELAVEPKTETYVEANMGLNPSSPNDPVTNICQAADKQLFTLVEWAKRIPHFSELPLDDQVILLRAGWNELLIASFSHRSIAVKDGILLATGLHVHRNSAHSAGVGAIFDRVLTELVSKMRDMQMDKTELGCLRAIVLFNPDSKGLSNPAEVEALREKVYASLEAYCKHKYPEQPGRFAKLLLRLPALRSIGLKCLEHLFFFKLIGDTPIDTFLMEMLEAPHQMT
Sequence of Nuclear receptor subfamily 1 group I member 3 (Homo sapiens) (Q14994 whole entry, looked up, the tested form may be a part): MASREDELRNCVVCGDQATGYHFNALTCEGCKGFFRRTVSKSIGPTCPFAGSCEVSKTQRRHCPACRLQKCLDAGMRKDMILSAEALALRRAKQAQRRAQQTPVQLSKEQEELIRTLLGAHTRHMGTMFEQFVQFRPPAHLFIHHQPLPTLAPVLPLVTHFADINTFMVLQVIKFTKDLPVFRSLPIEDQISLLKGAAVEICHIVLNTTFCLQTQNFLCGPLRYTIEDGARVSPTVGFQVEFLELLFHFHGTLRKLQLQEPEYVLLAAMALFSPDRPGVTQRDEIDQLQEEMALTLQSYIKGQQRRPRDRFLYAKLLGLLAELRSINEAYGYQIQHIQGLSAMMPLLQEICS
Sequence of human Peroxisome Proliferator-activated Receptor delta (PPARd), PPARD (gene 5467) (Q03181 whole entry, looked up, the tested form may be a part): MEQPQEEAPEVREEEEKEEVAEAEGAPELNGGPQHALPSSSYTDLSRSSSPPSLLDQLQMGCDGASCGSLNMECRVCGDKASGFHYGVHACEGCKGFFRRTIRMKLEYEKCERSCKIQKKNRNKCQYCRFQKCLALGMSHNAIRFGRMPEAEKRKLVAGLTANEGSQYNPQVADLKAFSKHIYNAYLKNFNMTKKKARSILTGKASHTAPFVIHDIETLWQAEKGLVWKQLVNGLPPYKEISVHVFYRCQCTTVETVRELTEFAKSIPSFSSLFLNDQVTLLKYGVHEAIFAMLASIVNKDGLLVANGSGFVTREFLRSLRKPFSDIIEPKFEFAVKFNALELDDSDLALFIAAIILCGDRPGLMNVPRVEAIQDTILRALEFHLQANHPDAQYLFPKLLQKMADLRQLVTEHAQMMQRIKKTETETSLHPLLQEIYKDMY

One may read the AC50 as the concentration at which the activity in the assay is half-maximal. `Oc1ccc(C2(c3ccc(O)cc3)c3ccccc3-c3ccccc32)cc1`: the compound was classed as inactive in experiment [1], in experiment [2], in experiment [3], in [7], in experiment [11] and in [14]. In addition, the concentration at half-maximal activity (AC50) is 9.96 µM (active) and 9.53 µM (active) in [4]; 32.5 µM (active) and 22.6 µM (active) in experiment [5]; 0.384 µM (active) in experiment [6]; 16 µM (active) and 14.8 µM (active) in experiment [8]; 16.5 µM (active) and 14.4 µM (active) in experiment [9]; 5.44 µM (active) and 5.43 µM (active) in [10]. Also, the AC50 was 0.15 µM (active) in experiment [11], 34.9 µM (active) in experiment [12], 0.237 µM (active) in [13] and 74 µM (active) in experiment [15].
As to `CCCC=NO`, the AC50 in experiment [1] was 43.5 µM (active). For the same compound, the call in experiment [2], in [16], in [3], in [17], in experiment [13] and in experiment [14] was inactive. The call in experiment [15] and in [18] was inactive.
Turning to `Nc1ccccc1C(=O)OCCc1ccccc1`, the compound was called inactive in [16], in experiment [3], in experiment [17], in experiment [12], in experiment [13] and in experiment [14]. For the same compound, the call in experiment [15] was inactive.
For the compound `O=[N+]([O-])C=Cc1ccccc1`, the half-maximal activity concentration (AC50) is 46.8 µM (active) in [2]; 9.12 µM (active) in [4]; 7.32 µM (active) in [5]; 8.62 µM (active) in experiment [6]; 11.4 µM (active) in experiment [8]; 5.14 µM (active) in [9]. In addition, the concentration at half-maximal activity (AC50) in experiment [10] is 3.89 µM (active); in experiment [11], 1.03 µM (active); in [12], 75.7 µM (active). For the same compound, the compound was called inactive in experiment [16], in [17], in experiment [7], in experiment [19], in [13] and in experiment [15]. In addition, the call in [18] was inactive.
Regarding `C[C@]12CC[C@H]3[C@@H](CC[C@@]45O[C@@H]4C(O)=C(C#N)C[C@]35C)[C@@H]1CC[C@@H]2O`, the result in experiment [16], in experiment [20], in [19], in [12], in experiment [13] and in [15] was inactive.
On to `CC(C)(c1cc(Cl)c(O)c(Cl)c1)c1cc(Cl)c(O)c(Cl)c1`, for which the outcome in experiment [3], in experiment [20], in experiment [19], in experiment [11], in [13] and in experiment [14] was inactive. In addition, the call in [15] was inactive. Further, the AC50 was 32.1 µM (active) in experiment [4]; 29.4 µM (active) in experiment [5]; 28.9 µM (active) in [8]; 30.2 µM (active) in experiment [9]; 7.45 µM (active) in [10]; 65.5 µM (active) in [13]. The AC50 in experiment [14] is 62.3 µM (active); in [18] it was 90.8 µM (active).
For `O=C=Nc1ccccc1`, the compound was classed as inactive in [16], in experiment [17], in [7], in [19] and in experiment [18].
For `CN(N=O)c1ccccc1`, the call in experiment [1], in [2], in experiment [16], in experiment [6], in experiment [17] and in experiment [19] was inactive.
As for `CC(C)C#N`, the compound was classed as inactive in [3], in experiment [20], in experiment [7], in [12] and in [18].
